The campaign covered roughly 310,000 compounds. About 3,400 (1.1%) were called active. The entries come from a sample that favours actives as a whole. A number with no mark means an inactive call.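 Rule for the calls: active = fluorescence ratio B-score at most minus 3 library SDs, with starting brightness B-score within 2 library SDs (cut at about -5.5 in these data); inactive = the rest, inconclusive results apart.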 Peptide text beside a SMILES is read from it. * marks the point of attachment. OPac = O=C(CO*)c1ccccc1; Bz = O=C(c1ccccc1)*
Biological target: Potassium voltage-gated channel subfamily KQT member 2 (Rattus norvegicus) (UniProt O88943)
Assay: rat KCNQ2 potassium channel inhibitors, primary screen, cell-based, CHO-K1, FluxOR thallium flux, B-score (AID 2156)
Conditions: 20 min, at 10 µM; stronger effect = lower value

Sequence of Potassium voltage-gated channel subfamily KQT member 2 (Rattus norvegicus) (O88943 whole entry, looked up): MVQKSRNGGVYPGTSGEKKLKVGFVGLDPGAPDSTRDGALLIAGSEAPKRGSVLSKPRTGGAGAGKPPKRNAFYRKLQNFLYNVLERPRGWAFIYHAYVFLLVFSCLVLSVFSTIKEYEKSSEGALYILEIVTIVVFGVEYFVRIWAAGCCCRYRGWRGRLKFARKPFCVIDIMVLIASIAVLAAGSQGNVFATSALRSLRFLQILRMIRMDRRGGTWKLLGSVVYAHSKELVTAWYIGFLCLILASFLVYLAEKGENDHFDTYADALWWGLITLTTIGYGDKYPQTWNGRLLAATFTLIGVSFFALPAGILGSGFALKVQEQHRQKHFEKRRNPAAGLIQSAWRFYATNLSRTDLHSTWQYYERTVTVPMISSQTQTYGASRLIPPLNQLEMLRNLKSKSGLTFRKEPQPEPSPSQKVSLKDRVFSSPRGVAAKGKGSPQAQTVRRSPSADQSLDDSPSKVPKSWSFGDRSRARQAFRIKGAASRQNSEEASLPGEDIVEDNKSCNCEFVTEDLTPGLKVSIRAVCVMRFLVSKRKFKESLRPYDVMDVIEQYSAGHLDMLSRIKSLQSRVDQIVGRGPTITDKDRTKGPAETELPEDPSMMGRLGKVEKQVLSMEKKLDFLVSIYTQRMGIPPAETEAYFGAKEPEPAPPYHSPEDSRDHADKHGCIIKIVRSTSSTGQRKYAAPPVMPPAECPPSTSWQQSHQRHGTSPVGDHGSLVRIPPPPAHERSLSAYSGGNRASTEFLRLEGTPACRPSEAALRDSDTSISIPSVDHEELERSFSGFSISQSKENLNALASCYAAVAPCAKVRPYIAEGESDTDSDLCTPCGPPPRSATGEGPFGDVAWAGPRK

Structure (SMILES)	B-score
Cc1ccccc1NC(=O)CNc1ccccc1N1CCCCC1	-5.56 (active)
COC(=O)[C@H](Cc1ccccc1)NC(=O)[C@@H]1C[C@H]1[C@@H](NC(=O)OCc1ccccc1)c1ccccc1	inactive
O=C(c1ccccc1)c1cc(-c2ccccn2)c(N2CCOCC2)s1	-0.1
O=C(CSC1=NS(=O)(=O)c2cc(F)ccc2N1)Nc1ccccc1F	inactive
COc1ccc(N2CC(NS(=O)(=O)c3ccc4ccccc4c3)CC2=O)cc1 (stereo not drawn)	-0.16
Cc1cc(NC(=O)C(C)SCC(=O)Nc2ccccc2N2CCCCC2)no1 (stereo not drawn)	inactive
O=C(COC(=O)c1cccs1)Nc1ccccc1Cl	-0.17
O=C(c1ccccc1Oc1ccccc1)N1CCN(c2ccc(F)cc2)CC1	-3.32
Cc1ccc(S(=O)(=O)N2CCN(C(=O)Cc3sc(C)nc3-c3ccc(F)cc3)CC2)c(C)c1	-0.7
COc1ccc(C2CC(c3cccs3)=NN2C(=O)CCC(=O)O)cc1OC (stereo not drawn)	inactive
CCN(CC)S(=O)(=O)c1ccc(N2CCOCC2)c(C(=O)O)c1	inactive
Cc1cccc(C)c1NC(=O)CNC(=O)c1c(C)nn(-c2ccccc2)c1C	-1.69
COc1ccccc1C(CNC(=O)c1cccc(NS(=O)(=O)c2ccc(Br)cc2)c1)N(C)C (stereo not drawn)	-0.89
COc1ccc(C2=NOC(Cn3nc(C(=O)NCc4ccc5c(c4)OCO5)cc3-c3ccccc3)C2)cc1 (stereo not drawn)	-2.37
C=CS(=O)c1sc(Cl)c(N2CCOCC2)c1[N+](=O)[O-] (stereo not drawn)	-15.5 (active)
Cc1sc2nc(SCC(N)=O)n(C)c(=O)c2c1C	-0.14
COc1ccc2c(c1)O/C(=C\c1ccccc1O)C2=O	-0.61
CC(C)(C)Oc1ncc(Br)c(OC(C)(C)C)n1	inactive
Cc1ccc(Cl)c(OCC(=O)N2CCc3ccccc3C2)c1	-3.66
Cn1ccsc1=NC(=O)c1cc(S(=O)(=O)N2CCOCC2)ccc1Cl	-2.45
Cc1sc(NC(=O)c2ccc3ncsc3c2)c(C(N)=O)c1C	inactive

Structure (SMILES)	B-score
C=CCn1c(SCc2csc(C)n2)nc2scc(-c3ccc(C)o3)c2c1=O	-5.75 (active)
CCOC(=O)c1c(NC(=O)CN2C(=O)NC3(CCC(C)CC3)C2=O)sc(C)c1CC (stereo not drawn)	inactive
C=CCOC(=O)C1=C(C)NC(SCC(=O)OCC)=C(C#N)C1c1ccc(C)cc1 (stereo not drawn)	-6.37 (active)
COc1ccc(C(=O)NC2CCCc3c2cnn3-c2cccc(C)c2C)c(OC)n1 (stereo not drawn)	-6.25 (active)
Cc1ccc(C(=O)c2c(NC(=O)c3ccccc3)sc(C)c2C)cc1	-7.48 (active)
COC(=O)c1ccc(N2CCOCC2)c(NC(=O)c2ccc3c(c2)OCCO3)c1	inactive
CCN1CCN(c2c(Cl)cccc2NC(=O)c2ccc(Br)o2)CC1	-6.14 (active)
CN(C)Cc1ccccc1C1(O)c2ccccc2CSc2ccccc21 (stereo not drawn)	-7.67 (active)
Cc1csc2nc(O)c(C(=O)NCCN3CCOCC3)c(=O)n12	inactive
CCN1C(=O)/C(=c2\s/c(=C3\Sc4ccccc4N3C)c(=O)n2C)N(C)C1=S	inactive
CN(C)CCn1c2c(c(SCC(=O)Nc3ccccc3C(F)(F)F)nc1=O)CCCC2	-0.04
Cc1cc(C)n2nc(C(=O)OC(C)C(=O)c3cc(C)c(C)cc3C)nc2n1 (stereo not drawn)	inactive
O=C(Nc1cccc(Cl)c1N1CCOCC1)c1ccc2c(c1)OCCO2	-6.48 (active)
C=CC(COCc1ccccc1)N(Cc1ccccc1)S(=O)(=O)c1ccccc1Br (stereo not drawn)	-5.61 (active)
CCN1C(=O)[C@H]2[C@@H](c3ccc(C)cc3)N3C(=O)N(c4cccc(Br)c4)C(=O)[C@@]3(CC)[C@H]2C1=O	-0.8
Cc1ccc2nc(SCC(=O)Nc3cccc4ccccc34)nc(=O)n2c1	-0.48
O=C(CNC(=O)c1ccccc1)NCC(=O)OCC(=O)c1ccccc1 (Bz-Gly-Gly-OPac)	inactive
COc1cc(-c2n[nH]c(=S)n2Cc2ccccc2)cc(OC)c1OC	-0.07
CC1(C)C=Cc2c(ccc3c2OC[C@@H](c2ccc(O)cc2O)C3)O1	-5.7 (active)
CCOC(=O)c1sc(=S)n2c1[nH]c(=O)c1ccc(C(=O)OC)cc12	inactive
COc1cc(C(=O)NCC(=O)N2CC=C(c3ccccc3)CC2)cc(OC)c1OC	inactive

Structure (SMILES)	B-score
CN(C1CCS(=O)(=O)C1)S(=O)(=O)c1ccc2ccccc2c1 (stereo not drawn)	-0.6
COc1ccccc1-c1n[nH]c2c1[C@H](C)CC[C@H]2C(C)C	-10.1 (active)
Cc1ccc(S(=O)(=O)N(C)C)cc1NC(=O)COC(=O)/C=C/c1cccs1	inactive
O=C(Nc1cccc(Cl)c1N1CCOCC1)c1cccnc1	inactive
CN(/N=C/c1ccccc1)C(=S)c1ccccc1	inactive
COc1ccc(CCNC(=S)N2CCN(S(=O)(=O)c3ccc(F)cc3)CC2)cc1	-0.54
Cc1ccccc1OCc1nnc(SCC(=O)N2c3ccccc3Sc3ccc(Cl)cc32)o1	-7.73 (active)
COc1cnn(-c2ccc([N+](=O)[O-])cc2)c(=O)c1Cl	-0.13
CCOC(=O)c1cnc2nc(SCc3ccccc3Cl)[nH]n2c1=O	-0.81
CCC/C=C(\CCC)C(NC(=O)Cc1ccccc1)c1ccc(C(=O)OC)cc1 (stereo not drawn)	-7.39 (active)
COc1ccc(N2CCN(S(=O)(=O)c3cc4c5c(c3)C(C)C(=O)N5CCC4)CC2)cc1 (stereo not drawn)	inactive
O=C(CN1CCN(c2ccc(O)cc2)CC1)Nc1cc(S(=O)(=O)N2CCOCC2)ccc1Cl	-0.82
COc1cccc(N2CC(C(=O)NCc3n[nH]c(=O)c4ccccc34)CC2=O)c1 (stereo not drawn)	inactive
Cc1ccc(S(=O)(=O)N(C)C)cc1NC(=O)COC(=O)c1c(C)noc1C	-0.34
CC1=NNC(=O)C1Cc1c(Cl)cccc1Cl (stereo not drawn)	inactive
COc1ccc(OC)c(NC(=O)CN(Cc2ccc(Cl)cc2)S(C)(=O)=O)c1	-0.01
COc1ccccc1C(=O)NC(=O)COC(=O)C1CC1	inactive
COc1cccc(CC(=O)Nc2nc(-c3ccc(OC)c(OC)c3)cs2)c1	inactive
Cn1nccc1C(=O)NC1CCCc2c1cnn2-c1ccccc1F (stereo not drawn)	inactive
CNS(=O)(=O)c1cccc(C(=O)NC2CCCc3ccccc32)c1 (stereo not drawn)	-2.62
CCOc1ccc(NS(=O)(=O)c2ccc(C(=O)NC3CCN(Cc4ccccc4)CC3)cc2)cc1	inactive
